Rows were chosen to be rich in hits. Some 10% of all compounds tested hit in one or more screens of this group.
G9a inh – G9a (human) methyltransferase inhibition; G9a H3K9 monomethylation, AlphaScreen, 2 h; Potency, µM (series often up to 102 µM), without a hit: at the top dose activity, negative = inhibition, hits mostly inhibitors; 350,000 tested, 8.8% active; further: on the % scale 0 is the no-effect control and ±100 the full control effect; nearly all actives have a fitted effect of over 75% in size
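Using a bead-based AlphaScreen, monomethylated H3K9 product from 2 h room-temperature reactions (G9a 20 nM, peptide 500 nM, SAM 20 uM) was detected with 0.5 ug/mL rabbit anti-H3K9me1 antibody.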
JMJD2A Tudor – inhibitors of human JMJD2A Tudor domain | O75164 | AlphaScreen JMJD2A-Tudor / H3K4me3 peptide binding | Potency, µM (series often up to 114 µM), for the others: at the highest dose activity change, negative = inhibition, hits mostly inhibitors | 390,000 tested, 4.4% active | AID 504339; further: on the % scale 0 is the no-effect control and ±100 the full control effect; nearly all actives have a fitted effect of over 50% in size
GLS inh – inhibitors of human glutaminase (GLS); O94925; GLS enzymatic activity, qHTS titration; Potency, µM (highest dose often 45.5 µM), for inactives: at the top dose activity change, negative = inhibition, most hits filed as inhibitors; 410,000 tested, 0.21% active; AID 624170; further: on the % scale 0 is the no-effect control and ±100 the full control effect
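Coupled fluorescence readout: glutamate oxidase/HRP/Amplex Red detect glutamate formed by hKGA from L-glutamine (1 mM solution added). Buffer 45 mM KH2PO4 pH 8.2, 0.02% Tween-20; reads at t0 and 30 min RT.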
HP1b chromo inh – inhibitors of HP1-beta chromodomain binding to methylated histone tails; P83916; AlphaScreen HP1-beta / biotin-H3K9me3 peptide binding; Potency, µM (titrated, usually from 114 µM), without a hit: top-dose activity change, negative = inhibition, actives largely listed as inhibitors; 390,000 tested, 0.56% active; AID 540317; further: nearly all actives have a fitted effect of over 70% in size
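AlphaScreen: HP1-beta (50 nM) preformed 30 min with biotin-H3(1-18)K9me3 peptide (50 nM) in PBS pH 7.4, 0.01% Tween-20. Compound added for 30 min at RT, then streptavidin donor/nickel chelate acceptor beads (10 ug/mL) for 30 min.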
BAZ2B inh – inhibitors of human BAZ2B bromodomain; Q9UIF8; 360,000 tested, 4.4% active; AlphaScreen BAZ2B-H3K14Ac peptide displacement; Potency, µM (highest dose often 114 µM), without a hit: top-dose activity change, negative = inhibition, usual class: inhibitors; further: on the % scale 0 is the no-effect control and ±100 the full control effect; nearly all actives have a fitted effect of over 60% in size
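AlphaScreen luminescence quantifies BAZ2B engagement of H3K14Ac peptide; the protein and biotinylated peptide are both at 50 nM final, buffer PBS pH 7.4 with 0.01% Tween-20, all steps at room temperature.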
* = called active by the depositor; ? = inconclusive; nt = no result given; [ ] = remark or other dose. The call rests on the fitted dose curve; in most records, active means well fitted curve in the direction sought with a large enough effect; inconclusive means small, poorly fitted or top-dose-only effect, or another doubt; inactive means no such curve, though single readings can be large; an effect the other way counts as inactive or inconclusive. Potency means the concentration at half of the fitted maximal effect.

SMILES | G9a inh | JMJD2A Tudor | GLS inh | HP1b chromo inh | BAZ2B inh
CCOC(=O)N1CCC(N2C(=O)c3ccc(C(=O)NCc4ccco4)cc3C2=O)CC1 | 71µM* | -15% | -3% | 3% | 0%
Cc1nc2cc(NC(=O)NC(C)(C)C)ccc2n1C | 9%[0.501 µM] | -3% | 5% | 39% | 4%
COc1cccc(NC(=O)CN(C)CC(=O)Nc2ccc(Cl)cc2[N+](=O)[O-])c1 | 40µM* | ? | -6% | ? | 50µM*
Cc1snc(S(=O)(=O)/C(C#N)=N/Nc2cccc(C(F)(F)F)c2)c1C#N | 14µM* | 50µM* | 4% | -31% | ?
O=S(=O)(Nc1ccc(-c2ccc(N3CCCCCC3)nn2)cc1)c1cccc(C(F)(F)F)c1 | -3%[59 µM] | -21% | 18% | ? | -11%
CCN1CCN(S(=O)(=O)c2ccc(Cl)c(C(=O)Nc3ccccc3N3CCCCC3)c2)CC1 | 40µM* | ? | 6% | 51% | -33%
O=C(Cc1nnc(-c2cc3ccccc3[nH]2)s1)Nc1cc(C(F)(F)F)ccc1Cl | nt | -14% | nt | nt | nt
Cc1cccc(N(C)C(=O)CCS(=O)(=O)c2cccc3nonc23)c1 | 12%[12.7 µM] | -6% | -4% | 17% | 11%
